Measurements as given in ChEMBL document CHEMBL3988442, “University of Dundee, Small-Polar-MMV Screening Library” (2021).
About 13,000 (27%) of roughly 48,000 compounds showed an effect of 50% or more. Some of the results follow.

Test system: Wolbachia pipientis
Assay: Anti-Wolbachia Cell-Based Screen
Assay type: functional
Design: scale not given: in the data most compounds retested in dose-response had high values
Details: 5 µM

| SMILES | Percent Effect |
| --- | --- |
| Cn1cc(CN2CCC(CCC(=O)Nc3ccccc3Cl)CC2)cn1 | 1.121% |
| CCN(CC1CCOCC1)C(=O)CCNC(=O)c1ccccc1F | -3.146% |
| Cc1nc(Oc2ccccc2F)sc1C(=O)O | 91.89% |
| CNc1ccnc(N2C[C@@H](C)[C@](O)(C3CC3)C2)n1 | 0.4082% |
| CC(C)NC(=O)NCCCc1cccc(F)c1 | -3.402% |
| CC(C)(C)NC(=O)C1CSCN1S(=O)(=O)c1cccc(F)c1 (stereo unspecified) | 1.077% |
| CN1CCC(c2nnc(CN3CCCC3)n2C2CC2)CC1 | 3.888% |
| OC1(CNCCc2nc3c(s2)CCCC3)CCNC1 (stereo unspecified) | 87.02% |
| CC(=O)N(c1ccc(F)cc1)c1nc(CN2CCCC2C(C)C)cs1 (stereo unspecified) | -4.339% |
| CN(C)C(=O)CN1C[C@H]2CCN(C(=O)c3ccncc3)CC[C@H]2S1(=O)=O | 6.618% |
| COCCOc1ccccc1C(=O)N1CCCCC1c1nccs1 (stereo unspecified) | 1.225% |
| COc1ccc(Br)cc1SCCCS(C)(=O)=O | 100.1% |
| CC(C)c1ccc(C(CN)N2CCc3sccc3C2)cc1 (stereo unspecified) | 134.3% |
| O=C(O)C(F)(F)F.O=C(c1ccco1)N1C[C@H]2CCCN(Cc3cccs3)[C@H]2C1 | -3.839% |
| CC(C)c1nc(C2CCCN2C(=O)c2cnc[nH]2)no1 (stereo unspecified) | -3.664% |
| CN(C)Cc1nn(C)c2c1CCN(C(=O)c1cccnc1)C2 | 84.36% |
| Cc1cc(CCC(=O)N2CC[C@H](O)C2)ccc1Br | 2.583% |
| CN1CC(C(=O)NCc2cccnc2-n2cccn2)CC1=O (stereo unspecified) | 63.73% |
| Cc1sc2nc(CCN)nc(N3CCN(S(C)(=O)=O)CC3)c2c1C | 5.151% |
| COc1ccc(CC(=O)N2CC[C@@]3(O)CCNC[C@H]3C2)c(OC)c1 | -12.62% |
| Cl.Cn1cc(CNC2CCC(O)CC2)c(-c2cc3ccccc3o2)n1 (stereo unspecified) | 4.474% |

| SMILES | Percent Effect |
| --- | --- |
| Cc1nccn1C1CCCN(C(=O)c2cc3ccccc3[nH]2)C1 (stereo unspecified) | -11.12% |
| O=C(Cc1cnn(-c2ccccc2)n1)NC(C1CC1)C1CC1 | -0.6445% |
| CCCn1nc2c(cc1=O)CN(Cc1nc(-c3ccoc3)no1)CC2 | 8.04% |
| FC(F)(F)CCc1ncnn1-c1ccc2c(c1)OCO2 | -6.748% |
| CCCS(=O)(=O)N1C[C@@H]2COC[C@@H](Cc3nc(C)no3)[C@@H]2C1 | 1.373% |
| CC1CCN(C(=O)C2CCCN(C(=O)Nc3ccccn3)C2)CC1 (stereo unspecified) | -1.039% |
| O=C(c1cnc(-c2ccccn2)s1)N1CCCC1Cn1cccn1 (stereo unspecified) | 117.3% |
| CC[C@@]1(O)CCN(CCCOc2ccc(C(N)=O)cc2)C[C@H]1O | 95.4% |
| COCc1c(Br)cccc1NC(=O)N(C)CCO | -0.915% |
| Cn1cnc2c1CCN(CC(O)c1ccc(S(C)(=O)=O)cc1)C2 (stereo unspecified) | 1.592% |
| Cc1cc(C(=O)N2CCCC2c2nc(C)cc(O)n2)on1 (stereo unspecified) | 93.31% |
| Cn1ncc2c(NCCOc3ccc(F)cc3)nc(C3CCCC3)nc21 | 8.04% |
| CCCc1cnc(C)nc1N1CCC(F)(F)CC1 | -3.547% |
| COc1ccc(OC)c(C(=O)N2C[C@H]3CC[C@@H]2CN(C)C3)c1 | 19.05% |
| COc1ccc(CN2CCn3cc(CNC(=O)CC4CC4)nc3C2)cc1.O=C(O)C(F)(F)F | -3.28% |
| CCN(Cc1ccc2c(c1)OCCO2)C(=O)NCc1csc(C)n1 | -4.508% |
| CCCc1nnc(N(C)CC2CCN(CC(C)C)CC2)o1 | -8.883% |
| NC1C=C(C(F)(F)F)NC=C1c1ccc(Cl)cc1 (stereo unspecified) | 102.6% |
| CC(=O)c1cccc(NC(=O)Cn2nc(-c3cccs3)oc2=O)c1 | 114.8% |
| O=C(c1ccc2c(c1)OCO2)N1C[C@@H](CN2CCCCC2)[C@@H](CO)C1 | -23.85% |
| COCCNC(=O)C1CN(Cc2csc(C)n2)Cc2ccnn2C1.O=C(O)C(F)(F)F (stereo unspecified) | 0% |

| SMILES | Percent Effect |
| --- | --- |
| Cc1nc(C2CCCN2CCOCC2CC2)no1 (stereo unspecified) | 95.01% |
| Cc1cccc(-c2ncc(CNC(C)CO)cn2)c1 (stereo unspecified) | -5.698% |
| O=C(O)CC[C@@H]1CN(c2ccncc2)CC[C@@H]1N1CCOCC1 | -3.387% |
| CO[C@H]1CN(S(=O)(=O)c2ccc(C)cc2)C[C@@]12CCCO2 | 89.74% |
| Cc1ccc(C(=O)NCCNC(=O)c2cncnc2C)cc1F | -5.207% |
| Cc1ccccc1CN(CCN(C)C)Cc1ncc[nH]1 | -7.334% |
| O=C(CCc1ncc(-c2ccc(F)cc2)o1)NCCN1CCOCC1 | 3.155% |
| COc1c(C)cnc(CN2CCC(N(C)C(C)C(N)=O)CC2)c1C (stereo unspecified) | -8.935% |
| CCc1ncc(CN2CCCC3(CCC(=O)N(CCC(C)C)C3)C2)cn1 (stereo unspecified) | -16.36% |
| CCC(=O)N(C)CC(=O)Nc1ccc(Br)cn1 | -3.099% |
| O=C(NCc1nnc2n1CCC2)N(Cc1ccco1)C1CC1 | 0.3443% |
| CCn1cc(C#N)c(=O)c2cc(Br)ccc21 | -20.97% |
| Cc1ccc(C(=O)N2C[C@H]3CCC[C@@]3(COCc3cccnc3)C2)s1 | -11.48% |
| CCN1C(=O)[C@]2(CC[C@@H]3CN(C(=O)NCC(C)C)C[C@@H]32)N=C1C | 1.741% |
| CCC(=O)N1CCN(C(=O)Nc2cccc(F)c2)[C@H]2CS(=O)(=O)C[C@H]21 | 4.618% |
| CCC(C)CNCC1(S(C)(=O)=O)CCOCC1 (stereo unspecified) | -24.39% |
| COCC(=O)N1CCC(O)(CN2CCN(c3ccccc3)CC2)C1 (stereo unspecified) | 93.8% |
| CN(C)CCN1CCOCC2(CCCN(C(=O)c3cccn3C)C2)C1.O=C(O)C(F)(F)F.O=C(O)C(F)(F)F (stereo unspecified) | -8.448% |
| CNC(=O)N1CC[C@@H]2CN(Cc3cccc(OC)c3)S(=O)(=O)[C@@H]2CC1 | 89.38% |
